Counter-ions that a name gives are not always drawn. Unmarked numbers belong to inactive results.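 How the source made its calls: active = normalised median growth AUC below 0.1 of DMSO control; inactive = AUC 0.1 or higher.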

Experiment in all cases: growth AUC normalised to DMSO control (median) (fraction of control); higher = less growth inhibition, active = hit call of the paper
What all share (settings): 20 µM

One test relates to P. vulgatus RND KO. The method in brief:
(§1)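 In 96-well plates of mGAM seeded at OD578 0.01, strains that had been passaged twice overnight without oxygen were exposed to approved-drug library compounds at 20 μM with 1% DMSO. Hourly OD578 readings were taken for 24 h in an anaerobic incubator. The trapezoidal-rule area under the curve, with curves truncated at entry into stationary phase, was expressed relative to same-plate vehicle wells as the median of three biological replicates.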

The next test concerns P. vulgatus WT. The method in brief:
as §1

The subject of test [1] is S. enterica typhimurium WT. The method in brief: as §1
For test [2], the system named is S. enterica typhimurium tolC KO. The method in brief:
as §1
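Further: active when median AUC fell below 0.1.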

Take `COc1ccc2c(c1)c(CC(=O)OC/C=C(\C)CC/C=C(\C)CCC=C(C)C)c(C)n2C(=O)c1ccc(Cl)cc1` [Indometacin farnesil]: the “growth AUC normalised to DMSO control” value with P. vulgatus RND KO is 1; with P. vulgatus WT it was 0.988; in test [1], 0.996; in test [2] it was 1.01.
For the molecule `Cc1ccc2c(Cl)cc(Cl)c(O)c2n1` [Chlorquinaldol], the “growth AUC normalised to DMSO control” value in the test with P. vulgatus RND KO was 0.0174 (active); in the test on P. vulgatus WT, 0.014 (active); in test [1], 0.982; in test [2], 0.371.
For `C[C@@H](NCCCc1cccc(C(F)(F)F)c1)c1cccc2ccccc12` [Cinacalcet hydrochloride] the same measures were 1.01, 1.02, 1.01 and 0.996.
For `Cc1ccc(O)c([C@H](CCN(C(C)C)C(C)C)c2ccccc2)c1` [Tolterodine tartrate] the same measures were 1.01, 1.01, 1 and 0.971.
For `O=C(O)CNC(=O)c1ccccc1` [Hippuric acid] the same measures were 1.1, 1.05, 1.01 and 1.02.
Turning to `COC(=O)C1=C(C)NC(C)=C(C(=O)OC2CCCN(Cc3ccccc3)C2)C1c1cccc([N+](=O)[O-])c1` (centres undefined) [Benidipine hydrochloride], the “growth AUC normalised to DMSO control” value is 1.01 in the test on P. vulgatus RND KO, 0.968 in the test with P. vulgatus WT, 0.993 in test [1] and 0.961 in test [2].
For `C[C@H]1[C@@H](O)O[C@@H]2O[C@@]3(C)CC[C@H]4[C@H](C)CC[C@@H]1[C@@]24OO3` [Artenimol] the same measures were 1.04, 1.04, 1 and 1.
For `CC(C)Cc1ccc(CC(=O)O)cc1` [Ibufenac] the same measures were 1.06, 1.06, 1.01 and 0.981.
Consider `CCOc1nc2cccc(C(=O)OCc3oc(=O)oc3C)c2n1Cc1ccc(-c2ccccc2-c2noc(=O)[nH]2)cc1` [Azilsartan medoxomil], for which the “growth AUC normalised to DMSO control” value in the test on P. vulgatus RND KO is 0.988; in the test on P. vulgatus WT it was 0.962; in test [1] it was 1; in test [2], 0.998.
In the case of `CC(C)(C)C(O)/C=C/c1ccc2c(c1)OCO2` (centres undefined) [Stiripentol], the “growth AUC normalised to DMSO control” value in the test with P. vulgatus RND KO is 1.01; in the test with P. vulgatus WT it was 1.02; in test [1] it was 1; in test [2] it was 0.93.
On to `CC(C)(C)C(=O)C(Oc1ccc(Cl)cc1)n1ccnc1` (centres undefined) [Climbazole], for which the “growth AUC normalised to DMSO control” value was 0.968 in the test on P. vulgatus RND KO, 0.984 with P. vulgatus WT, 0.993 in test [1] and 0.953 in test [2].
For the molecule `O=C1CC[C@@H](C(=O)N2CSC[C@H]2C(=O)O)N1` [Pidotimod], the “growth AUC normalised to DMSO control” value was 0.991 in the test with P. vulgatus RND KO, 0.993 in the test with P. vulgatus WT, 1 in test [1] and 0.991 in test [2].
Consider `NC(=O)[C@@H]1CCCN1C(=O)[C@H](Cc1c[nH]cn1)NC(=O)[C@@H]1CCC(=O)N1` [Thyrotropin-Releasing Hormone], for which the “growth AUC normalised to DMSO control” value in the test on P. vulgatus RND KO was 1.05; with P. vulgatus WT, 1.04; in test [1], 0.996; in test [2], 1.01.
For `CC(=O)N[C@@H](CCC(N)=O)C(=O)O` [Acetyl-L-glutamine] the same measures were 0.995, 1, 0.998 and 0.999.
Take `COc1c(O)cc2c(c1O)[C@@H]1O[C@H](CO)[C@@H](O)[C@H](O)[C@H]1OC2=O` [Bergenin]: the “growth AUC normalised to DMSO control” value in the test on P. vulgatus RND KO is 1.04; in the test with P. vulgatus WT, 1.01; in test [1], 1.02; in test [2], 0.995.
For `CCN1CC(CCN2CCOCC2)C(c2ccccc2)(c2ccccc2)C1=O` (centres undefined) [Doxapram hydrochloride] the same measures were 1.05, 1.03, 1.02 and 0.996.
Take `O=[N+]([O-])c1ccc(O)c2ncccc12` [Nitroxoline]: the “growth AUC normalised to DMSO control” value was 0.0544 (active) with P. vulgatus RND KO, 0.0282 (active) in the test with P. vulgatus WT, 0.237 in test [1] and 0.169 in test [2].
For `CC(C)(C)NC(=O)[C@@H]1CN(Cc2cccnc2)CCN1C[C@@H](O)C[C@@H](Cc1ccccc1)C(=O)N[C@H]1c2ccccc2C[C@H]1O` [Indinavir sulfate] the same measures were 1, 0.984, 0.997 and 0.994.
For `COC(=O)N/N=C/c1c[n+]([O-])c2ccccc2[n+]1[O-]` [Carbadox] the same measures were 0.0197 (active), 0.0112 (active), 0.558 and 0.591.
`O=C1[C@@H]2[C@H]3CC[C@H](C3)[C@@H]2C(=O)N1CCCCN1CCN(c2ncccn2)CC1` [Tandospirone]: the “growth AUC normalised to DMSO control” value in the test with P. vulgatus RND KO was 1.07; with P. vulgatus WT, 1.05; in test [1], 1.01; in test [2], 0.996.
For `CC(COc1ccccc1)NN` (centres undefined) [Phenoxypropazine dihydrochloride] the same measures were 1.07, 1.08, 1.01 and 0.994.
